Rows were chosen to be rich in hits. Some 4.1% of all compounds tested hit in one or more screens of this group.
DAX1 inh-1 = inhibitors of DAX1 repression of SF-1 activated StAR promoter | inhibition, % at 6.8 µM | 370,000 compounds, 1.1% hits | HEK293T StAR-luciferase reporter, SF-1/DAX-1 repression relief;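 active means inhibition above the mean over all tested compounds plus 3 SD, cut at about 3.6% in these data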;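 further: 0% = DAX-1 cells with DMSO and 100% = cells lacking DAX-1 with DMSO; higher inhibition means more luminescence from relief of DAX-1 repression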
hcDAF-12 act = activators of H. contortus DAF-12 nuclear receptor; HEK293 hcDAF-12 lit1-tk-luc reporter, luminescence; 0% DMSO, 100% Δ7-dafachronic acid; activation, % at 6.8 µM; 370,000 compounds, 1.4% hits; AID 652067;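 active means activation above the mean of all tested compounds plus 3 SD, cut at about 5.5% in these data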;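 further: 100% = response to 3 µM Δ7-dafachronic acid high control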
hgDAF12 agonist = hgDAF-12 agonism, primary luciferase screen | HEK293 GAL4-hgDAF12 UAS-luciferase reporter, agonist luminescence; normalized to butyrate control | activation, % at 6.8 µM | 370,000 compounds, 1.8% hits;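 active means activation above a cutoff set at the mean of all screened compounds plus 3 SD, cut at about 10% in these data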;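 further: 0% = DMSO wells and 100% = sodium butyrate wells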
DAX1 inh-2 = NR0B1 (DAX1) inhibition; P51843; HEK293 Gal4-DAX1 luciferase reporter, luminescence; inhibition, % at 6.75 µM; 340,000 compounds, 0.99% hits;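 active means inhibition above the mean over all tested compounds plus 3 SD, cut at about 4.2% in these data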;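 further: 0% = DAX1-transfected cells with DMSO and 100% = empty-vector control cells with DMSO; inhibition shows as a rise in luminescence from relieved DAX1 repression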
Target sequence (P51843 207-470 limits assumed): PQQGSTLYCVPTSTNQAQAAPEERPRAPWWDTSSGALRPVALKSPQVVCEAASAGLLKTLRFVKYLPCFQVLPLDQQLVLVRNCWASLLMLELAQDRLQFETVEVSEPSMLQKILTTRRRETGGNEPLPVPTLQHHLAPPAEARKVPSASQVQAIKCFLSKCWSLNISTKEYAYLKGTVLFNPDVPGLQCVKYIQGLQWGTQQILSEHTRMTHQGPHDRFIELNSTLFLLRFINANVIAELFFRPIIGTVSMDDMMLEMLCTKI
ssDAF12 agonist = activators of S. stercoralis DAF-12 nuclear receptor | activation, % at 6.8 µM | 370,000 compounds, 1% hits | HEK293 ssDAF-12/GRIP1 lit1-tk-luc reporter, luminescence; % of 3 µM dafachronic acid response | AID 652126;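 active means activation above the mean over all tested compounds plus 3 SD, cut at about 0.9% in these data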;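 further: 0% = DMSO-only wells and 100% = 3 µM delta7-dafachronic acid wells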
An asterisk follows results filed as active.

Screening Cc1cccc(Nc2nnc(SC/C(O)=C(\C#N)c3nc4ccccc4[nH]3)s2)c1C returned DAX1 inh-1 0.4, hcDAF-12 act 4.8, hgDAF12 agonist 2.3, DAX1 inh-2 0.8 and ssDAF12 agonist 1.0*.
Cc1nnsc1-c1c(C(=O)N2CCOCC2)c(C)nn1-c1ccc(Cl)cc1 was read as DAX1 inh-1 0.3, hcDAF-12 act -0.3, hgDAF12 agonist -0.5, DAX1 inh-2 4.8* and ssDAF12 agonist -1.5.
Cc1cccn2c(=O)c(/C=C(\C#N)S(=O)(=O)c3ccccc3)c(Oc3ccc(Cl)cc3)nc12 was read as DAX1 inh-1 0.2, hcDAF-12 act -0.7, hgDAF12 agonist 1.2, DAX1 inh-2 0.3 and ssDAF12 agonist -1.4.
Screening O=C1CCCCCN1Cc1nnc(SCc2nc3ccccc3s2)n1-c1ccccn1 returned DAX1 inh-1 1.8, hcDAF-12 act 5.7*, hgDAF12 agonist 9.0, DAX1 inh-2 1.9 and ssDAF12 agonist 1.9*.
N#C/C(=C(/O)CCl)c1nc2ccccc2[nH]1 was read as DAX1 inh-1 -1.7, hcDAF-12 act 4.7, hgDAF12 agonist -6.0, DAX1 inh-2 -0.9 and ssDAF12 agonist 1.0*.
`c1ccc(-c2nnc(NC3=NCCC3)o2)cc1` gave DAX1 inh-1 4.1*, hcDAF-12 act 4.7, hgDAF12 agonist 9.9, DAX1 inh-2 -0.5 and ssDAF12 agonist -0.3.
Screening O=C(C[n+]1ccc2ccccc2c1)c1ccccc1 returned DAX1 inh-1 0.6, hcDAF-12 act 4.2, hgDAF12 agonist 8.7, DAX1 inh-2 4.8* and ssDAF12 agonist 0.8.
For COc1ccc(NC(=O)C2Cc3c(-c4cccc(F)c4)ccnc3O2)cc1 (stereo unspecified) the results were DAX1 inh-1 -0.3, hcDAF-12 act -0.1, hgDAF12 agonist -2.5 and ssDAF12 agonist -2.0.
For S=C(Nc1ccccc1)OC1CCC12CCC(c1ccccc1)CC2 (stereo unspecified) the results were DAX1 inh-1 -1.3, hcDAF-12 act -0.6, hgDAF12 agonist -2.4 and ssDAF12 agonist -0.8.
CCc1c(C(=O)NNC(=S)Nc2ccc(S(=O)(=O)Nc3ncccn3)cc2)csc1C was read as DAX1 inh-1 4.0*, hcDAF-12 act -1.3, hgDAF12 agonist -0.4, DAX1 inh-2 0.5 and ssDAF12 agonist -0.6.
COc1ccc(-n2c(Cc3cccs3)nnc2SCC(=O)Nc2ccc(OCc3ccccc3)cc2)cc1 was read as DAX1 inh-1 -2.8, hcDAF-12 act 0.7, hgDAF12 agonist 1.5 and ssDAF12 agonist -1.9.
For COCC(C)NC(=S)Nc1ccccc1[N+](=O)[O-] (stereo unspecified) the results were DAX1 inh-1 0.1, hcDAF-12 act 3.8, hgDAF12 agonist -1.8, DAX1 inh-2 0.7 and ssDAF12 agonist 2.4*.
`C(=N\Nc1nc(-c2ccccc2)cs1)/c1cccs1` gave DAX1 inh-1 1.5, hcDAF-12 act 5.8*, hgDAF12 agonist 3.5, DAX1 inh-2 2.1 and ssDAF12 agonist 0.5.
Screening Cc1cc(-c2c(C)[nH]n(-c3ccccc3)c2=O)n[nH]1 returned DAX1 inh-1 0.7, hcDAF-12 act 5.8*, hgDAF12 agonist 7.6, DAX1 inh-2 1.6 and ssDAF12 agonist -0.2.
`Cc1sc(N/N=C/c2ccco2)nc1-c1ccccc1` gave DAX1 inh-1 -0.4, hcDAF-12 act 3.3, hgDAF12 agonist 5.4, DAX1 inh-2 -0.9 and ssDAF12 agonist 1.4*.
For N/C(=N\OC(=O)c1ccccc1)c1ccccn1 the results were DAX1 inh-1 3.1, hcDAF-12 act 3.8, hgDAF12 agonist 6.1, DAX1 inh-2 -2.8 and ssDAF12 agonist -0.8.
Screening Cc1ccccc1NC(=O)C1Cc2ccccc2CN1C(=O)c1ccco1 (stereo unspecified) returned DAX1 inh-1 1.4, hcDAF-12 act 2.4, hgDAF12 agonist 8.5, DAX1 inh-2 5.4* and ssDAF12 agonist -0.2.
Screening CCCCN1C(=O)N2Cc3cc(OC)ccc3C2CS1(=O)=O (stereo unspecified) returned DAX1 inh-1 1.4, hcDAF-12 act 5.6*, hgDAF12 agonist 11.3* and ssDAF12 agonist -0.6.
For CCc1nc2ccc(C)cc2c(C(=O)NC2CCCCC2C)c1C (stereo unspecified) the results were DAX1 inh-1 0.4, hcDAF-12 act 1.4, hgDAF12 agonist 5.3, DAX1 inh-2 0.6 and ssDAF12 agonist -0.6.
COCCN(CC(=O)Nc1ccccc1C(F)(F)F)C(=O)/C=C/c1cc(Cl)c2c(c1)OCCO2 was read as DAX1 inh-1 0.4, hcDAF-12 act 2.2, hgDAF12 agonist 1.3, DAX1 inh-2 0.6 and ssDAF12 agonist -1.5.
`Cc1ccc(C)c(NC(=O)c2ccccn2)c1` gave DAX1 inh-1 1.0, hcDAF-12 act 0.9, hgDAF12 agonist 4.5, DAX1 inh-2 -0.2 and ssDAF12 agonist -1.5.
`CCOC(=O)c1cc(C#N)c(SCC(=O)O)[nH]c1=O` gave DAX1 inh-1 0.8, hcDAF-12 act 0.8, hgDAF12 agonist 0.9, DAX1 inh-2 0.2 and ssDAF12 agonist -1.7.
`Cc1ccc(S(=O)(=O)NCCCNS(=O)(=O)c2ccccc2[N+](=O)[O-])cc1` gave DAX1 inh-1 -0.8, hcDAF-12 act -2.9, hgDAF12 agonist 0.4, DAX1 inh-2 1.1 and ssDAF12 agonist -0.9.
Screening COc1ccc(/C=c2\sc3nc(-c4ccccc4OC)nn3c2=O)c(OC)c1 returned DAX1 inh-1 -0.4, hcDAF-12 act 3.5, hgDAF12 agonist 2.4, DAX1 inh-2 -0.4 and ssDAF12 agonist 0.9*.
`Cc1nccn1CC(=O)N/N=C/c1ccccc1O` gave DAX1 inh-1 0.4, hcDAF-12 act 1.4, hgDAF12 agonist 0.6, DAX1 inh-2 0.8 and ssDAF12 agonist -0.4.
`Cc1nc(SCC(N)=O)[nH]c(=O)c1C` gave hcDAF-12 act -0.8, hgDAF12 agonist 1.2 and ssDAF12 agonist -1.5.
Screening NC(N)=NS(=O)(=O)c1ccc(N/C=C\C(=O)c2ccncc2)cc1 returned DAX1 inh-1 -0.8, hcDAF-12 act -0.9, hgDAF12 agonist 1.9, DAX1 inh-2 6.9* and ssDAF12 agonist -1.4.
CN1CCN(S(=O)(=O)c2cccc(C(=O)Nc3sc4c(c3-c3nc5ccccc5[nH]3)CCCC4)c2)CC1 was read as DAX1 inh-1 -0.5, hcDAF-12 act 6.1*, hgDAF12 agonist 6.1, DAX1 inh-2 -0.7 and ssDAF12 agonist -0.1.
Screening COc1ccc2c(c1)CC/C(=C/c1cc(OC)c(OC)c(OC)c1)C2=O returned DAX1 inh-1 -0.5, hcDAF-12 act -3.7, hgDAF12 agonist 0.0, DAX1 inh-2 -3.4 and ssDAF12 agonist -2.3.
`COc1cccc(/C=C(\C#N)c2nc3ccc(C)cc3[nH]2)c1OCC(=O)O` gave DAX1 inh-1 0.4, hcDAF-12 act 6.1*, hgDAF12 agonist 4.6, DAX1 inh-2 0.8 and ssDAF12 agonist -0.8.
